Measured values reported in PubChem BioAssay (NCATS).
Records with an inconclusive call do not appear. Activity calls are given as the source filed them. Unless noted, calls follow the shape of the dose curve; as a rule, active = well fitted curve in the direction sought with a large enough effect; inconclusive = small, poorly fitted or top-dose-only effect, or another doubt; inactive = no such curve, though single readings can be large; an effect the other way counts as inactive or inconclusive.

Columns and labels:
[1] = target: Lysosomal acid glucosylceramidase (Homo sapiens) (UniProt P04062); assay: Glucocerebrosidase-p2 (AID 348; in the data active = potency below about 10 µM; also: potency is read from the fitted curve at half-maximal effect); conditions: purified GBA, blue fluorogenic substrate, 40 min
Procedure, shortened: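 Normal human glucocerebrosidase (0.2 nM) with blue fluorogenic substrate (80 uM final) in citrate/phosphate pH 5.9 with 10mM sodium taurocholate, 0.01% tween-20; 40 min RT, NaOH/glycine stop; fluorescence Ex 365/Em 440; AC50 from a titration from 0.6 nM upwards.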

[2] = AP1 Signaling Pathway (AID 357; active = well fitted curve in either direction with a large enough effect, not every such curve was filed as active;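 also: ME-180 reporter cells stimulated with EGF at its EC50 level; % is scaled to controls: 0 for no effect and ±100 for the full control effect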); conditions: ME-180 AP-1-bla reporter, EGF-induced, beta-lactamase ratio, 5 h; at 7.69 µM (top of the series) unless noted
Procedure, shortened: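 AP-1-bla ME-180 cells, Opti-MEM + 0.5% dialyzed FBS, plated overnight 37 °C. Cpd titration + EC50 EGF, 5 h 37 °C. CCF4 2.5 h RT; ex 405, em 460/530 ratio → %activity, AC50.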

[3] = target: Cytochrome P450 1A2 (Homo sapiens) (UniProt P05177); assay: p450-cyp1a2 (AID 410; calls by dose curve; also: potency is read from the fitted curve at half-maximal effect); conditions: recombinant CYP1A2, luciferin-ME demethylation, luminescence; series mostly up to 57 µM
Procedure, shortened: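 O-Demethylation of luciferin 6' methyl ether by human CYP1A2 is monitored as luciferase luminescence. Substrate sits at Km (100uM); enzyme is 20nM. Values are scaled to 57 uM furafylline as maximal inhibition.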

[4] = NFAT Signaling Pathway (AID 444; active = well fitted curve in either direction with a large enough effect, not every such curve was filed as active;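 also: carbachol stimulus at about its EC50 of 1 µM final; % is scaled to controls: 0 for no effect and ±100 for the full control effect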); conditions: Jurkat NFAT-bla M1, carbachol, beta-lactamase ratio, 5 h; at 7.69 µM (top of the series) unless noted
Procedure, shortened: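 Jurkat cells carrying an NFAT-driven β-lactamase reporter and co-transfected muscarinic M1 receptor were treated with compound plus carbachol (1 uM final, an EC50 level) for 5 h at 37 °C. CCF4 loading followed for 1 h at RT; 460/530 nm ratio gave %activity.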

[5] = Stat Signaling Pathway (AID 446; active = well fitted curve in either direction with a large enough effect, not every such curve was filed as active;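 also: ME-180 cervical cancer cells given 40 pM IL-6 alongside compound; SIE-controlled beta-lactamase reporter measured as 460/530 nm FRET emission ratio; % is scaled to controls: 0 for no effect and ±100 for the full control effect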); conditions: ME-180 (cervical carcinoma) SIE beta-lactamase reporter, IL-6 stimulated, 5 h; at 7.69 µM (top of the series) unless noted
Procedure, shortened: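 Emission at 460 and 530 nm (excitation 405 nm) reports SIE-controlled beta-lactamase in ME-180 cells. Cells received compound with 40 pM IL-6 for 5 hrs at 37 C; data scaled between 300 pM IL-6 and 125 nM JAK-inhibitor controls.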

[6] = target: Glucocorticoid receptor (Homo sapiens) (UniProt P04150); assay: GR-GFP Redistribution (AID 450;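 active = compounds whose dose series gives a full or clear partial fitted curve of increased nuclear translocation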; also: potency is read from the fitted curve at half-maximal effect); conditions: U2OS GR-GFP nuclear translocation, laser cytometry, 2 h
[7] = target: Glucocorticoid receptor (Homo sapiens) (UniProt P04150); assay: GR-EFC Redistribution (AID 451; calls by dose curve; also: potency is read from the fitted curve at half-maximal effect); conditions: CHO-K1 GR-EFC translocation, beta-gal luminescence, 2 h
Procedure, shortened: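 CHO-K1 cells stably expressing nuclear-localized β-gal enzyme acceptor and GR fused C-terminally to the enzyme donor fragment; ligand-driven nuclear translocation restores β-gal by complementation. Compounds titrated up to 46 uM final, 2 h at 37 °C; luminescence read.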

[8] = target: Mitogen-activated protein kinase 10 (Mus musculus) (UniProt Q61831); assay: JNK3 AlphaScreen Assay (AID 530; active = well fitted curve in either direction with a large enough effect, not every such curve was filed as active;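 also: kinase came from lysate of stimulated human HepG2 cells; signal reports phosphorylation of biotinylated GST-cJun 1-79 at Ser73 with 10 µM ATP; % is scaled to controls: 0 for no effect and ±100 for the full control effect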); conditions: JNK3 lysate, c-Jun phosphorylation; series mostly up to 57.1 µM
Procedure, shortened: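 Phosphorylation of biotinylated GST-cJun(1-79) at Ser73 is measured by AlphaScreen proximity luminescence. Enzyme is JNK3 in HepG2 lysates activated with interleukin-1beta and tumor necrosis factor alpha; ATP is 10 uM final.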

[9] = qHTS Assay for Lipid Storage Modulators (AID 1519; calls by dose curve); conditions: Drosophila S3 cells, BODIPY lipid droplet/cell ratio, laser cytometry, cells loaded with oleic acid; for activity change, negative = inhibition: at 57.5 µM (top of the series)
Procedure, shortened: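 Cells seeded at 5,000 per well were treated with compounds over a concentration series and loaded with oleic acid (400 uM, as added). Lipid droplet fluorescence (488 nm excitation, 500-530 nm channel) was read by laser-scanning cytometry and normalized to 20 uM Triacsin C.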

[10] = target: Dual specificity protein kinase CLK4 (Homo sapiens) (UniProt Q9HAZ1); assay: qHTS Assay for Inhibitors of CDC-like Kinase 4 (Kinase-Glo Assay) (AID 1770); conditions: recombinant Clk4, Kinase-Glo ATP depletion luminescence; series mostly up to 66.7 µM; also: % is scaled to controls: 0 for no effect and ±100 for the full control effect; nearly all actives have a fitted effect of over 65% in size
Procedure, shortened: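 Clk4 25 nM, RS peptide 100 uM, ATP 1 uM, pH 7.5 Tris, 10 mM MgCl2, 2.5 mM DTT; 4.5 h RT; ATP depletion read by Kinase-Glo luminescence.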

[11] = target: Dual specificity protein kinase CLK4 (Homo sapiens) (UniProt Q9HAZ1); assay: qHTS Assay for Inhibitors of CDC-like Kinase 4 (ADP-Glo Assay) (AID 1771); conditions: recombinant CLK4, ADP-Glo luminescence; series mostly up to 80 µM; also: % is scaled to controls: 0 for no effect and ±100 for the full control effect; nearly all actives have a fitted effect of over 70% in size
Procedure, shortened: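 Compounds are pin-transferred onto substrate mix (100 uM RS peptide, 1 uM ATP), then 25 nM Clk4 is added. After 1 hr at room temperature, ADP-Glo reagent runs 45 min, detection reagent 30 min, then luminescence is read.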

[12] = target: Dual specificity protein kinase CLK4 (Homo sapiens) (UniProt Q9HAZ1); assay: qHTS Assay for Inhibitors of CDC-like Kinase 4 (ADP-FP Assay) (AID 1795); conditions: Transcreener ADP fluorescence polarization; series mostly up to 50 µM;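 also: recombinant human CLK4 phosphorylating RS repeat peptide at 1 µM ATP; % is scaled to controls: 0 for no effect and ±100 for the full control effect; nearly all actives have a fitted effect of over 60% in size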
Procedure, shortened: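 Kinase activity was followed as ADP output, converted from fluorescence polarization with a calibration curve. Reactions ran one hour at low ATP (1 uM) with RS peptide substrate.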

[13] = target: Ubiquitin carboxyl-terminal hydrolase 1 (Homo sapiens) (UniProt O94782); assay: Inhibitors of USP1/UAF1: Pilot qHTS (AID 504865); conditions: purified USP1/UAF1, Ub-rhodamine cleavage fluorescence; series mostly up to 54.9 µM;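 also: rhodamine fluorescence freed from ubiquitin-rhodamine substrate followed over time; top concentration of the series differs between compounds; % is scaled to controls: 0 for no effect and ±100 for the full control effect; nearly all actives have a fitted effect of over 35% in size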
Procedure, shortened: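 Enzyme-free wells gave the negative control, while test wells held 1nM USP1/UAF1 preincubated with compound for 15 min at room temperature. Ub-Rho at 150nM final started the reaction, and fluorescence at 480/540 nm was recorded kinetically.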

[14] = Primary qHTS for small molecule stabilizers of the endoplasmic reticulum resident proteome: Secreted ER Calcium Modulated Protein (SERCaMP) assay (AID 1508630); conditions: SH-SY5Y GLuc-SERCaMP (Gaussia luciferase released on ER calcium loss) secretion, thapsigargin, luminescence; series mostly up to 38.4 µM; also: % is scaled to controls: 0 for no effect and ±100 for the full control effect
Procedure, shortened: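 The SH-SY5Y reporter protocol was run at 3 concentrations up to 38.3 uM (primary) or 11 concentrations (follow-up): 16 h compound, 100 nM thapsigargin for 4 h, then extracellular luciferase luminescence.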

[15] = target: 3',5'-cyclic-AMP phosphodiesterase 4B (Homo sapiens) (UniProt Q07343); assay: qHTS Assay for Inhibitors of PDE-IV (AID 607; active = well fitted activation curve with a large enough effect in the main read-out, with a control signal flat, not every such curve was filed as active; also: % of control where 0% means no effect); conditions: HEK293 ACTOne CNG channel cells, membrane potential fluorescence; series mostly up to 22.9 µM
Procedure, shortened: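 The readout is membrane depolarisation from a cAMP-sensing CNG channel, detected with a potential dye at ex 535/em 590. Cells were HEK293-derived (endogenous PDE-IV) at 1000 cells/well, titrated up to 22.9 uM final.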

[16] = target: Cytochrome P450 3A4 (Homo sapiens) (UniProt P08684); assay: qHTS Assay for Activators of Cytochrome P450 3A4 (AID 885); conditions: recombinant CYP3A4, Luciferin-PPXE luminescence, 60 min; series mostly up to 57.1 µM; also: nearly all actives have a fitted effect of over 65% in size; also: potency is read from the fitted curve at half-maximal effect
Procedure, shortened: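 Activators are scored by enhanced luminescence from CYP3A4 conversion of luciferin-PPXE (25uM, equal to KM) to luciferin, after 60 min at RT with an NADPH-regenerating system.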

[17] = target: Cytochrome P450 3A4 (Homo sapiens) (UniProt P08684); assay: qHTS Assay for Inhibitors and Substrates of Cytochrome P450 3A4 (AID 884); conditions: recombinant CYP3A4, Luciferin-PPXE luminescence; series mostly up to 57.1 µM; also: % is scaled to controls: 0 for no effect and ±100 for the full control effect; nearly all actives have a fitted effect of over 50% in size
Procedure, shortened: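 Luminescent readout of luciferin produced by CYP3A4 (20 nM) dealkylation of Luciferin-PPXE, 25 uM (its KM). NADPH-driven reaction ran 60 min at RT after 10 min compound preincubation; data scaled to 57 uM ketoconazole as 100% inhibition.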

[18] = measured here: cell count channel max response
[19] = measured here: lipid channel max response

3',5'-cyclic-AMP phosphodiesterase 4B (Homo sapiens), sequence (Q07343 whole entry, looked up): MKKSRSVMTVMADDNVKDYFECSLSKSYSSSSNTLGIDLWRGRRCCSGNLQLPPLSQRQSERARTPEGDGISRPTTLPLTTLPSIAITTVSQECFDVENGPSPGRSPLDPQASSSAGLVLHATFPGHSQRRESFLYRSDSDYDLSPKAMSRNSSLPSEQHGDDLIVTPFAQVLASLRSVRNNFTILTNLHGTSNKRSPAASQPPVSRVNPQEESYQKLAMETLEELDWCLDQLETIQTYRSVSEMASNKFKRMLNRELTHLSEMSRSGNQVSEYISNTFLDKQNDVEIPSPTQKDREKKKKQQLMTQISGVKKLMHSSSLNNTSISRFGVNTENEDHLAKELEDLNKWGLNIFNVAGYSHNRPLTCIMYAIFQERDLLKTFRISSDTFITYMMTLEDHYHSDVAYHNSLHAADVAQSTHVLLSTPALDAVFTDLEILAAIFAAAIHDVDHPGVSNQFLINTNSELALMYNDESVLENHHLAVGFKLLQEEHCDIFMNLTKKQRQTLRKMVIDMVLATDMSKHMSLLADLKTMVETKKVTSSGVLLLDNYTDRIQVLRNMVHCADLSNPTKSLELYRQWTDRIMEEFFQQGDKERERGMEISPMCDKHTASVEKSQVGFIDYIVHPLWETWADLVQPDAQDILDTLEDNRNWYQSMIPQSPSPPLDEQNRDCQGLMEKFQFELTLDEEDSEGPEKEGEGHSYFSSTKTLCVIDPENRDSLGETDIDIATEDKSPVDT
Ubiquitin carboxyl-terminal hydrolase 1 (Homo sapiens), sequence (O94782 whole entry, looked up): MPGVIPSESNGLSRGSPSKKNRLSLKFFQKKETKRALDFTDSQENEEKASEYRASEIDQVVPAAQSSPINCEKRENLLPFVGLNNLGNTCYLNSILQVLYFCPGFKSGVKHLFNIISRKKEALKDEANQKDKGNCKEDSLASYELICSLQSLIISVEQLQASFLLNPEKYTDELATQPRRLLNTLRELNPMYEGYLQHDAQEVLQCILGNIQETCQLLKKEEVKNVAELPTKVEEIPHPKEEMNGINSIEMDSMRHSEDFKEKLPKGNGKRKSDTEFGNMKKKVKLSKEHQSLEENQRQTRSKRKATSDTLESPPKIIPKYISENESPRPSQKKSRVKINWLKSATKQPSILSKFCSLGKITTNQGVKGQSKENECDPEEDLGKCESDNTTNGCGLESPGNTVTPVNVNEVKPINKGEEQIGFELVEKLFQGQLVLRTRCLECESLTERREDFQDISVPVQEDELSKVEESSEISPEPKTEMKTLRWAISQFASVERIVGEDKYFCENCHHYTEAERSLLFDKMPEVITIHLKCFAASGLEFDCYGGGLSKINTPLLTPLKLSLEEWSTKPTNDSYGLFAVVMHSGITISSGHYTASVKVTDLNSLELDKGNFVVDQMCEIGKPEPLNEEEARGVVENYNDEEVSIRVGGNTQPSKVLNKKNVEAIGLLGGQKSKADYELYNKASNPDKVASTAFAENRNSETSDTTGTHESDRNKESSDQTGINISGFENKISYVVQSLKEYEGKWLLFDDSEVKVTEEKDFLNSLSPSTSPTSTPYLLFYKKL
Glucocorticoid receptor (Homo sapiens), sequence (P04150 whole entry, looked up, the tested form may be a part): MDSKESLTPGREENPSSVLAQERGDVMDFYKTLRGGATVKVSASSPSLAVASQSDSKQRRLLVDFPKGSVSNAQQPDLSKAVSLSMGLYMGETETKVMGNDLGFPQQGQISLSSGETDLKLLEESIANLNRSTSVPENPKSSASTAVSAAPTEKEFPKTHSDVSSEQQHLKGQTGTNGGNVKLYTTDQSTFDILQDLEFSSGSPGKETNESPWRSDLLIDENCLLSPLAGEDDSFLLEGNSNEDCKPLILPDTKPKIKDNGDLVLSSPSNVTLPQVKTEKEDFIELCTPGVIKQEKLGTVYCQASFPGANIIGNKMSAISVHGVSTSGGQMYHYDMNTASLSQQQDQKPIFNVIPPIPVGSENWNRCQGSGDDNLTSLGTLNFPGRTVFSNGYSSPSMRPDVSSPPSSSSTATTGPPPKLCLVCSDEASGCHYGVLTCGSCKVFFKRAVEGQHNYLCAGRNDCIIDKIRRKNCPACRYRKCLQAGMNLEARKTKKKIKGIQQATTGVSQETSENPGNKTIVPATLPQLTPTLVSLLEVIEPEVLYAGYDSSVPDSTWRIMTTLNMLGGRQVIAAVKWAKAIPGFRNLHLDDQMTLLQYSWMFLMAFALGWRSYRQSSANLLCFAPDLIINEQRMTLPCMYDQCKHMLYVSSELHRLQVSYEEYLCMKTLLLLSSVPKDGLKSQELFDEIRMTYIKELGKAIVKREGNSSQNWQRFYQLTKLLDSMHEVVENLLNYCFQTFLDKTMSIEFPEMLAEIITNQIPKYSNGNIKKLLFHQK
Dual specificity protein kinase CLK4 (Homo sapiens), sequence (Q9HAZ1 whole entry, looked up): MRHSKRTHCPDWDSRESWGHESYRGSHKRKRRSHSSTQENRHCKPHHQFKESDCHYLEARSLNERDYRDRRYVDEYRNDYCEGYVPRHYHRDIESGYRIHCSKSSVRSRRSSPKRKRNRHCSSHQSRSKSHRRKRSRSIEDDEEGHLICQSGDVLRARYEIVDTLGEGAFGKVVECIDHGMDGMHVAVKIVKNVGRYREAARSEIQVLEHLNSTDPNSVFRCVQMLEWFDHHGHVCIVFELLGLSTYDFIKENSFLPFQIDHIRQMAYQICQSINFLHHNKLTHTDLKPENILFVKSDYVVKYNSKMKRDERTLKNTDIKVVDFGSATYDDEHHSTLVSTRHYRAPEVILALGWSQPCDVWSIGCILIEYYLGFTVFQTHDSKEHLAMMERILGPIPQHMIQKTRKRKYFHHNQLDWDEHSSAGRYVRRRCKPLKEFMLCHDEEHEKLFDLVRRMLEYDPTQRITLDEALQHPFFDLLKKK
Lysosomal acid glucosylceramidase (Homo sapiens), sequence (P04062 whole entry, looked up): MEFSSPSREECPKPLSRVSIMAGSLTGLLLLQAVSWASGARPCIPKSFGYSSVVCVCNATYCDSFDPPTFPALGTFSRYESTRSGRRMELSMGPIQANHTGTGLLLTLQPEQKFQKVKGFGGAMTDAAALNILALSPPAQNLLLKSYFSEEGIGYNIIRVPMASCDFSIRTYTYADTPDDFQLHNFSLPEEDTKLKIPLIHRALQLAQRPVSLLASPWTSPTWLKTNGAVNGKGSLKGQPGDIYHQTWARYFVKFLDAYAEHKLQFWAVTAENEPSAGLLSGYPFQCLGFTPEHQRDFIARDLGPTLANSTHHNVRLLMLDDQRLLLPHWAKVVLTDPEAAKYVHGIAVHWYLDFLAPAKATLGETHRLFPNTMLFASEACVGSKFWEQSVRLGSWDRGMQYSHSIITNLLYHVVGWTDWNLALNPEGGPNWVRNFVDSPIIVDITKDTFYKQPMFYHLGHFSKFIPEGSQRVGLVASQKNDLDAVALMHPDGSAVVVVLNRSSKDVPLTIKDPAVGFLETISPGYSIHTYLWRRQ
Cytochrome P450 3A4 (Homo sapiens), sequence (P08684 whole entry, looked up): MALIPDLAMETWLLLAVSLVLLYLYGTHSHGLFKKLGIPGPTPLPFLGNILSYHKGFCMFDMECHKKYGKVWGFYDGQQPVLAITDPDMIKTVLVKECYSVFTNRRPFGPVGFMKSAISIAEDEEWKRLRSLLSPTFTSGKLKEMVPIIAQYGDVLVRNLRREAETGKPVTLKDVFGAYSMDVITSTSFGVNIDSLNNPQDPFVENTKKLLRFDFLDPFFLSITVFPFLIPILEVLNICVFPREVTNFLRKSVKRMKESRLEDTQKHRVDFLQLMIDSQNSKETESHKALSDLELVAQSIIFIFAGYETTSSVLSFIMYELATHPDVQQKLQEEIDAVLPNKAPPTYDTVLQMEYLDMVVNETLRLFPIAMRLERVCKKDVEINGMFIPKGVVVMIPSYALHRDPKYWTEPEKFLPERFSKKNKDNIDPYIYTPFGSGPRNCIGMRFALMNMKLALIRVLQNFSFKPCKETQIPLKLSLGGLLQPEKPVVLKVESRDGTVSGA
Cytochrome P450 1A2 (Homo sapiens), sequence (P05177 whole entry, looked up): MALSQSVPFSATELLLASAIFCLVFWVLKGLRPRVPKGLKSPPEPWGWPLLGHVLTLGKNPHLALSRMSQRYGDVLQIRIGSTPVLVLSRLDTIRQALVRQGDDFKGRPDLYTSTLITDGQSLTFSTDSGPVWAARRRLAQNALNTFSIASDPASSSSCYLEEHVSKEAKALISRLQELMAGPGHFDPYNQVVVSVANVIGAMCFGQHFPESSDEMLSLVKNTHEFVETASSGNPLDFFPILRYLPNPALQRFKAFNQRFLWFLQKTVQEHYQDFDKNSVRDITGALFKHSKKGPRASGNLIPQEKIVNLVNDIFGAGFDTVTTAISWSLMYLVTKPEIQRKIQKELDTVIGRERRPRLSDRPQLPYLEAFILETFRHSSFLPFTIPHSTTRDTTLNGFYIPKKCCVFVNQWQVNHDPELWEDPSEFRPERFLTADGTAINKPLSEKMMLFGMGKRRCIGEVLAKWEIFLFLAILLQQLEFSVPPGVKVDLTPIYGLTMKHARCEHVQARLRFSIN

Cc1nc2cncnc2n(Cc2ccccc2)c1=O
8.3%: max response [9, 19]
inactive: Potency [1] > 11.4 µM | activity change, negative = inhibition [2] -13.3% | activity change, negative = inhibition [4] -2.35% | activity, negative = inhibition [5] -15.3% | Potency [6] > 9.22 µM | Potency [7] > 46 µM | outcome [8] | activity change, negative = inhibition [9] 1.73% | Potency [10] | Potency [11] | Potency [12] | Potency [13] | Potency [14]
12.6%: max response [9, 18]
active: Potency [3] 12.6 µM

N#CCCn1c(=O)c(-c2cccc(C#N)c2)nc2cnc(N3CCOCC3)nc21
7.79%: max response [9, 19]
active: Potency [3] 15.8 µM
inactive: Potency [1] > 11.4 µM | activity change, negative = inhibition [2] 2.97% | activity change, negative = inhibition [4] 6.22% | activity, negative = inhibition [5] 11.4% | Potency [6] > 9.22 µM | Potency [7] > 46 µM | outcome [8] | Potency [15] | Potency [16] | activity change, negative = inhibition [9] -2% | Potency [10] | Potency [11] | Potency [12] | Potency [13] | Potency [14]
13.8%: max response [9, 18]

COCCn1c(=O)cnc2cnc(Oc3ccccc3)nc21
12%: max response [9, 18]
active: Potency [3] 15.8 µM
12.6%: max response [9, 19]
inactive: Potency [1] > 11.4 µM | activity change, negative = inhibition [2] -14.7% | activity change, negative = inhibition [4] -0.802% | activity, negative = inhibition [5] -13.1% | Potency [6] > 9.22 µM | Potency [7] > 46 µM | outcome [8] | Potency [15] | Potency [16] | activity change, negative = inhibition [9] 3.04% | Potency [10] | Potency [11] | Potency [12] | Potency [13] | Potency [14]

COCCn1c(=O)cnc2cnc(Oc3ccc(OC)cc3)nc21
active: Potency [3] 5.01 µM
inactive: Potency [1] > 11.4 µM | activity change, negative = inhibition [2] -2.08% | activity change, negative = inhibition [4] -2.59% | activity, negative = inhibition [5] -5.99% | Potency [6] > 9.22 µM | Potency [7] > 46 µM | outcome [8] | Potency [15] | Potency [16] | activity change, negative = inhibition [9] 2.42% | Potency [10] | Potency [11] | Potency [12] | Potency [13] | Potency [14]
12.6%: max response [9, 18]
10.8%: max response [9, 19]

Cc1ccccc1-c1cc(N(C)C)ncn1
20.2%: max response [9, 18]
active: Potency [3] 2 µM | Potency [16] 15.8 µM
26.4%: max response [9, 19]
inactive: Potency [1] > 11.4 µM | activity change, negative = inhibition [2] -2.87% | activity change, negative = inhibition [4] -0.723% | activity, negative = inhibition [5] 7.1% | Potency [6] > 46 µM | Potency [7] > 46 µM | outcome [8] | Potency [15] | Potency [17] | activity change, negative = inhibition [9] 6.31% | Potency [10] | Potency [11] | Potency [12] | Potency [13] | Potency [14]
